FLuc inh: Photinus pyralis luciferase inhibition | P08659 | purified P. pyralis luciferase, luminescence, biochemical | Potency, µM (doses to about 115 µM), usual class: inhibitors | 2.5% of 76,000 active | AID 1347043; also: nearly all actives have a fitted effect of over 65% in size
Target sequence (P08659 whole entry, looked up): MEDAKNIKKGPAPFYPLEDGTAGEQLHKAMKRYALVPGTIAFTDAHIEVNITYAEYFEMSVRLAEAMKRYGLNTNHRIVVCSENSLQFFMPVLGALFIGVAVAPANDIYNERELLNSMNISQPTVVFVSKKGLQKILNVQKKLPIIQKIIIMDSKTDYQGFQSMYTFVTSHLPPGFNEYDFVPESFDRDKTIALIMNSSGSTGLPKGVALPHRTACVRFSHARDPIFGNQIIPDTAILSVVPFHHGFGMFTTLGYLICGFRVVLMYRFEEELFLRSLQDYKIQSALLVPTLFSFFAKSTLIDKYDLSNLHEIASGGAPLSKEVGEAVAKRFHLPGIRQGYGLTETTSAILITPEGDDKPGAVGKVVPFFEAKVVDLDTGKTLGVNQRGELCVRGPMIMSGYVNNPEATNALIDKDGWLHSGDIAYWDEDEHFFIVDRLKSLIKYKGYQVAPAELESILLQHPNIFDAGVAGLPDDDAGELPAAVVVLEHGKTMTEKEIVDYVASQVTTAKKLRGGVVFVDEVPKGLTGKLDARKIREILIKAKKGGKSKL
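Biochemical qHTS: compound (6-point titration) added to 10uM D-luciferin plus 10uM ATP in Tris acetate pH 7.5 buffer with Mg, Tween-20 and BSA, then purified enzyme at 10nM; light output imaged.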
3T3 cytotox: NIH 3T3 cell cytotoxicity; NIH 3T3 viability, CellTiter-Glo ATP luminescence, 48-72 h; Potency, µM (highest dose often 96.7 µM), hits mostly inhibitors; 4.3% of 94,000 active; also: nearly all actives have a fitted effect of over 55% in size
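Mouse fibroblast NIH 3T3 cells, 400 per well, received compound via pintool and were incubated for 48 or 72 hr prior to CellTiter-Glo ATP luminescence measurement.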
HEK cytotox: HEK 293 cell cytotoxicity; HEK 293 viability, ATP luminescence (CellTiter-Glo), 48-72 h; Potency, µM (top dose mostly 115 µM), most hits filed as inhibitors; 6.6% of 94,000 active; AID 1345083; also: nearly all actives have a fitted effect of over 60% in size
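Cells seeded first (HEK 293, 250 cells/well), then compound added by pintool. Incubation ran 48 or 72 hr at 37 degree Celsius. CellTiter-Glo was added and luminescence imaged after 10 min at room temperature.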
NPR1 antag: antagonists of human natriuretic peptide receptor Npr1; P16066; HEK293 hNpr1 GloSensor cGMP, ANP-stimulated luminescence; Potency, µM (series often up to 46.3 µM), hits mostly inhibitors; 1.6% of 76,000 active; calls by dose curve; also: nearly all actives have a fitted effect of over 60% in size
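Compound pre-incubated 30 min at room temperature on GloSensor-loaded HEK293 cells stably carrying hNpr1 and the pGS-40F cGMP biosensor. Stimulation uses hNppA at 0.1 nM final; luminescence is taken at baseline and 20 min post-agonist.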
NPR1 antag cnf: hNpr1 antagonism, confirmation assay. 76% of 1,400 active. Potency, µM (doses to about 57.6 µM), most hits filed as inhibitors. HEK293 hNpr1 cGMP GloSensor luminescence, ANP-stimulated. shares compounds with NPR1 antag; calls by dose curve; also: nearly all actives have a fitted effect of over 70% in size
Npr2 selectivity: hNpr2 antagonism, selectivity versus Npr1. shares compounds with NPR1 antag. 67% of 1,400 active. HEK293 hNpr2 GloSensor cGMP luminescence, CNP-stimulated. Potency, µM (series often up to 57.6 µM), usual class: inhibitors; calls by dose curve; also: nearly all actives have a fitted effect of over 70% in size
FLuc counter: inhibits firefly luciferase, false Npr1 antagonist flag; 0.7% of 1,400 active; Potency, µM (series often up to 57.6 µM), most hits filed as inhibitors; purified FLuc enzyme, luminescence, Km substrate; shares compounds with NPR1 antag
GloSensor cGMP: control cell line activity, Npr1 antagonist counter-screen. AID 1347051. Potency, µM (top dose mostly 57.6 µM), usual class: inhibitors. 69% of 1,400 active. shares compounds with NPR1 antag. HEK293 GloSensor cGMP, SNP-stimulated, luminescence; calls by dose curve; also: nearly all actives have a fitted effect of over 70% in size
Numbers stand for hits. This is a sample that favours compounds with a hit; in the whole collection about 11% have one here. Unless noted, calls follow the shape of the dose curve; as a rule, active = well fitted curve in the direction sought with a large enough effect; inconclusive = small, poorly fitted or top-dose-only effect, or another doubt; inactive = no such curve, though single readings can be large; an effect the other way counts as inactive or inconclusive.

How did Cc1cccc2c1nc1n2[C@@H](CNC2CCC2)COC1 do in these assays?
FLuc inh: inactive; 3T3 cytotox: inactive; HEK cytotox: inconclusive; NPR1 antag: inactive

What do the screens show for `O=C([C@@H]1C[C@H](Oc2cccnc2)CN1C(=O)Cn1c(=O)oc2ccccc21)N1CCCC1`?
FLuc inh: inactive; 3T3 cytotox: inactive; HEK cytotox: inactive; NPR1 antag: inactive

What do the screens show for `COCCN1C(=O)[C@@H]2C[C@@H](CN2Cc2ccc(OC(F)(F)F)cc2)Oc2ccccc21`?
FLuc inh: inactive; 3T3 cytotox: inconclusive; HEK cytotox: inconclusive; NPR1 antag: inactive

Results for O=C(O)Cn1ccc2cc(OCc3cccc(-c4ccc(F)c(Cl)c4)c3)cnc21 ?
FLuc inh: inactive; 3T3 cytotox: inactive; HEK cytotox: inconclusive; NPR1 antag: inactive

How did O=C(Nc1ccc(Cl)cc1)C1=NO[C@@H]2CN(c3ccccn3)C[C@H]12 do in these assays?
FLuc inh: inactive; 3T3 cytotox: inactive; HEK cytotox: inconclusive; NPR1 antag: inactive

How did CC(=O)Nc1ccc(S(=O)(=O)N[C@H]2CO[C@H]3[C@@H]2OC[C@@H]3Nc2nccc(-c3cccc(F)c3)n2)cc1 do in these assays?
FLuc inh: inactive; 3T3 cytotox: inconclusive; HEK cytotox: 15.8µM; NPR1 antag: 11.2µM; NPR1 antag cnf: 13.7µM; Npr2 selectivity: 17.2µM; FLuc counter: inactive; GloSensor cGMP: 12.2µM

Results for CN(C)c1ccc(C(=O)N2CCN(c3cc(-c4ccc(Cl)cc4)[nH]n3)CC2)cc1 ?
FLuc inh: inactive; 3T3 cytotox: inconclusive; HEK cytotox: inconclusive; NPR1 antag: 12.6µM; NPR1 antag cnf: 21.7µM; Npr2 selectivity: 21.7µM; FLuc counter: inactive; GloSensor cGMP: 21.7µM

Results for COc1cc(F)cc(-c2cnc3[nH]cc(CC(=O)NCc4cccnc4)c3c2)c1 ?
FLuc inh: inactive; 3T3 cytotox: inconclusive; HEK cytotox: inconclusive; NPR1 antag: 28µM; NPR1 antag cnf: 31µM; Npr2 selectivity: 31µM; FLuc counter: inconclusive; GloSensor cGMP: 31µM

How did O=C(Nc1ccc(F)c(Cl)c1)c1cc2n(n1)CC(c1ccc3c(c1)OCO3)OC2 (centres undefined) do in these assays?
FLuc inh: inactive; 3T3 cytotox: inconclusive; HEK cytotox: 45µM; NPR1 antag: inconclusive; NPR1 antag cnf: 27µM; Npr2 selectivity: inconclusive; FLuc counter: inactive; GloSensor cGMP: inconclusive

How did CC(C)N1CCOC(CC(=O)NCc2cc(N3CCOCC3)ncn2)C1 (centres undefined) do in these assays?
FLuc inh: inactive; 3T3 cytotox: inactive; HEK cytotox: inactive; NPR1 antag: inactive

What do the screens show for `COc1cccc(CN2CCCCCNC(=O)CC2c2ccccc2)c1OC` (centres undefined)?
FLuc inh: inactive; 3T3 cytotox: inconclusive; HEK cytotox: inconclusive; NPR1 antag: inactive

What do the screens show for `O=C1CCCN1CCCN1C(=O)[C@@H]2C[C@@H](O)CN2C2(CN(C3COC3)C2)C1=O`?
FLuc inh: inactive; 3T3 cytotox: inactive; HEK cytotox: inactive; NPR1 antag: inactive

How did COc1ccccc1N1CCN([C@@H]2[C@H](O)[C@H](CO)O[C@@H]2CN(Cc2ccc(F)cc2)Cc2ccc(F)cc2)CC1 do in these assays?
FLuc inh: inactive; 3T3 cytotox: 31.6µM; HEK cytotox: 28.2µM; NPR1 antag: inconclusive; NPR1 antag cnf: inconclusive; Npr2 selectivity: 13.7µM; FLuc counter: inactive; GloSensor cGMP: inactive

Results for COc1cc(Cl)ccc1C(=O)N1CCN(c2cc(-c3cccs3)[nH]n2)CC1 ?
FLuc inh: inactive; 3T3 cytotox: inconclusive; HEK cytotox: 25.1µM; NPR1 antag: 11.2µM; NPR1 antag cnf: 19.3µM; Npr2 selectivity: 19.3µM; FLuc counter: inactive; GloSensor cGMP: 17.2µM

How did COCCn1c(COc2ccc(S(C)(=O)=O)cc2)nnc1C1CC(N)C1 (centres undefined) do in these assays?
FLuc inh: inactive; 3T3 cytotox: inactive; HEK cytotox: inactive; NPR1 antag: inactive

How did O=C(c1ccc2c(c1)OCO2)N1CCC2(CC1)N=C(c1ccc(Br)cc1)NO2 do in these assays?
FLuc inh: inactive; 3T3 cytotox: inconclusive; HEK cytotox: inconclusive; NPR1 antag: 13µM; NPR1 antag cnf: 22µM; Npr2 selectivity: 19µM; FLuc counter: inactive; GloSensor cGMP: 17µM

How did CC1Oc2ccc(NC(=O)Cc3cccs3)cc2CN(Cc2ccc(Cl)cc2)C1=O (centres undefined) do in these assays?
FLuc inh: inactive; 3T3 cytotox: 40µM; HEK cytotox: inconclusive; NPR1 antag: 14µM; NPR1 antag cnf: 27µM; Npr2 selectivity: 27µM; FLuc counter: inactive; GloSensor cGMP: 24µM

Results for CN(C)c1ccc(-c2ccnc(N[C@H]3CO[C@H]4[C@@H]3OC[C@H]4OC(=O)NCc3ccccc3)n2)cc1 ?
FLuc inh: inactive; 3T3 cytotox: inactive; HEK cytotox: inconclusive; NPR1 antag: inactive

How did O=C(c1cccc(Cl)c1)N1CCC(C(=O)N2CCC(N3CCOC3=O)CC2)CC1 do in these assays?
3T3 cytotox: inactive; HEK cytotox: inactive

What do the screens show for `CCn1c(COc2ccc(C)nc2)nnc1C1CC(N)C1` (centres undefined)?
FLuc inh: inactive; 3T3 cytotox: inactive; HEK cytotox: inactive; NPR1 antag: inactive

How did Fc1cccc(Cc2noc(-c3nc(-c4ccccc4)no3)n2)c1 do in these assays?
FLuc inh: inactive; 3T3 cytotox: inactive; HEK cytotox: inconclusive; NPR1 antag: inactive

How did CCCc1cc(C(=O)N2CCC(=O)N(Cc3ccccc3)C(CC)C2)ccn1 (centres undefined) do in these assays?
FLuc inh: inactive; 3T3 cytotox: inconclusive; HEK cytotox: inconclusive; NPR1 antag: 11.2µM; NPR1 antag cnf: 9.68µM; Npr2 selectivity: 12.2µM; FLuc counter: inactive; GloSensor cGMP: 10.9µM

How did Cc1ccc(C2Cn3nnc(C(=O)N4CCN(C(=O)c5cc(Cl)ccc5F)CC4)c3CO2)cc1 (centres undefined) do in these assays?
FLuc inh: inactive; 3T3 cytotox: inconclusive; HEK cytotox: inconclusive; NPR1 antag: inconclusive; NPR1 antag cnf: 15µM; Npr2 selectivity: 19µM; FLuc counter: inactive; GloSensor cGMP: 17µM

How did CNC(=O)CCn1ncc2cc(OCc3ccccc3-c3c(F)cccc3OC)ccc21 do in these assays?
FLuc inh: inactive; 3T3 cytotox: inconclusive; HEK cytotox: inconclusive; NPR1 antag: inactive

From PubChem
